# Screen size: about 120,000 compounds; about 5,300 (4.4%) were called active. Inconclusive results (about 22%) are left out. The call rests on the fitted dose curve; in most records, active means well fitted inhibition curve with a large enough effect; inconclusive means small, poorly fitted or top-dose-only effect; inactive means no such curve, though single readings can be large or run the other way. This excerpt belongs to a sample that is enriched for actives.
# Test: qHTS Primary assay for Inhibitors of Plasmodium falciparum Dd2 growth in vitro; further: nearly all actives have a fitted effect of over 65% in size;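 on activity, negative = inhibition: plate controls were DMSO vehicle for no effect and reference drug for full effect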
# Conditions: P. falciparum Dd2 growth, SYBR Green, 72 h; series mostly up to 28.9 µM; activity, negative = inhibition: at the top concentration
# Method in brief: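 Readout: SYBR Green fluorescence, 485 nm excitation, 535 nm emission, after ~16 h lysis at 37C. Before that, Dd2-infected red cells (2.5% hematocrit) grew 72 h with compound, 29 uM top final concentration.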
# Potency means the concentration at half of the fitted maximal effect.
Compound,"activity, negative = inhibition",Potency,outcome
CCOC(=O)c1c(NC(=O)c2ccc(S(=O)(=O)N(CC)CC)cc2)sc2c1CCCCC2,-18.8% (inactive),–,–
Cc1nn(-c2ccc(C(C)C)cc2)c(C)c1[C@@H]1C=C[C@@H](NC(=S)NCC(C)C)C1,–,12.6 µM (active),–
CCC(CC)C(=O)N[C@@H](Cn1cc(-c2ccccc2F)c(=O)[nH]c1=O)C(=O)O,-2.36% [at 44.1 µM] (inactive),–,–
COc1ccccc1/C=C/c1nc(C#N)c(NC(C)c2ccccc2)o1 (centres undefined),–,4.47 µM (active),–
Cc1oc(-c2cccc(Oc3ccccc3)c2)nc1CN1CCOC(CCN)C1 (centres undefined),–,7.08 µM (active),–
O=C(CN1C(=O)COc2ccc(S(=O)(=O)N3CCOCC3)cc21)N1CCN(c2cccc(Cl)c2)CC1,–,–,inactive
COc1ccc(NC(=O)C2CCCN(S(=O)(=O)c3cccc4nonc34)C2)cc1Cl (centres undefined),7.47% (inactive),–,–
Cc1c(Cl)cccc1NC(=O)CCS(=O)(=O)c1ccc2c(c1)oc(=O)n2C,–,3.16 µM (active),–
CC(=O)c1c(C)nn(CC(=O)N2C[C@H](O)[C@@H](N3CCC(O)CC3)C2)c1C,–,–,inactive
O=C(NC1CC(=O)N(CCc2cccc(Cl)c2)C1)c1ccsc1 (centres undefined),-3.9% (inactive),–,–
COc1ccc(OC)c(-c2noc(N3CCN(c4cc(Cl)ccc4C)CC3)n2)c1,–,8.91 µM (active),–
Cc1ccc(NC(=O)CN2c3ccccc3S(=O)(=O)c3ccccc32)cc1F,–,–,inactive
CCN(Cc1ccccc1)C(=O)CCS(=O)(=O)c1ccc2c(c1)oc(=O)n2C,22.1% (inactive),–,–
O=C(CC1COCCN1)NCCc1nc(-c2ccccn2)no1 (centres undefined),2.23% (inactive),–,–
CN(Cc1cccn1C)Cc1ccnn1C,–,–,inactive [at 44.1 µM]
CCc1nc2c(c(-c3ccc(Cl)cc3)n1)CN(CCC(C)C)CC2,–,7.94 µM (active),–
CN(Cc1cccnc1)c1nc2c(c(=O)[nH]1)CCN(Cc1cc(F)ccc1F)CC2,14.7% [at 5.79 µM] (inactive),–,–
COc1ccc(-n2nc(C)c([C@H]3C=C[C@@H](OC(=O)Nc4cccc(F)c4)C3)c2C)cc1,–,10 µM (active),–
COc1ccc(CN2CCC3(COc4ccccc4C(=O)N3)C2)cc1 (centres undefined),-14.8% (inactive),–,–
CCC(C)NC(=O)Cc1csc2nc(C)c(-c3cc(C)n(-c4ccc(C(C)C)cc4)n3)c(=O)n12 (centres undefined),-19% (inactive),–,–
CCOC(=O)C1=CN(CC(=O)Nc2cccc(C(C)C)c2)S(=O)(=O)N=C1C,-4.4% (inactive),–,–
Cc1nn(Cc2ccccc2)c(C)c1[C@@H]1C=C[C@@H](NC(=O)NC2CCCCC2)C1,–,–,inactive [at 44.1 µM]
CC(C)Cn1c(-c2ccc(S(=O)(=O)N3CCOCC3)cc2)csc1=Nc1cc(Cl)ccc1Cl,–,10 µM (active),–

Compound,"activity, negative = inhibition",Potency,outcome
CC(C)N1C(=O)CO[C@H]2CCN(CCCc3ccccc3)CC[C@@H]21,–,–,inactive [at 44.1 µM]
O=C(NC[C@H]1OC[C@@H](NC2CCOCC2)[C@@H]1O)C1CCCC1,–,–,inactive [at 44.1 µM]
O=C(Cc1ccc(Oc2ccccc2)cc1)N1CC(COc2ccccc2)C2(C1)CN(C(=O)c1cn[nH]c1)C2 (centres undefined),-2.51% (inactive),–,–
O=C(O)COc1ccccc1CN1CC[C@H]2NCCC[C@]2(C(=O)O)C1,-20.2% (inactive),–,–
COc1ccc(-c2ccc3ncn(Cc4ccccc4)c(=O)c3n2)cc1OC,–,–,inactive [at 44.1 µM]
COC[C@@H]1CN(C(=O)COc2cccc(C)c2)C[C@H]1c1nc(C)no1,-10.3% (inactive),–,–
Cc1c[nH]c(CN2CCCC(CCc3ccc(F)cc3F)C2)c(C)c1=O (centres undefined),–,10 µM (active),–
Cc1cc2nc3n(c(=O)c2n1CC(=O)NCc1ccccc1Cl)CCCC3,–,–,inactive
Cn1cnc(S(=O)(=O)N2[C@H]3CC[C@@H]2c2cnc(-c4ccc(F)cc4)nc2C3)c1,29.6% (inactive),–,–
CCOC(=O)c1c(C)oc2nc(C)nc(N(CC(C)C)CC(C)C)c12,–,10 µM (active),–
O=C(N[C@H]1CCOC[C@H]1C1CCOCC1)c1cccc2nccnc12,-4.65% (inactive),–,–
Cc1ccc(S(=O)(=O)NC[C@H]2C[C@@H]3CCN2C[C@@H]3CN2CCN(c3ncccn3)CC2)cc1,-25.5% (inactive),–,–
COc1cc2c(cc1Oc1cccc(N(C)C)c1)NC(=O)C21CCN(c2cnccn2)CC1,–,0.891 µM (active),–
CCOCCCNC(=O)N1C[C@@H](Oc2cccnc2)C[C@@H]1C(=O)N1CCOCC1,8.67% (inactive),–,–
O=C(NCCc1noc(C2CC2)n1)c1ccc2c(c1)OCO2,–,–,inactive
CC1CCC(NC(=O)CN2C(=O)NC3(CCS(=O)(=O)CC3)C2=O)CC1 (centres undefined),37.9% (inactive),–,–
Cn1nc(-c2ccc(F)cc2)cc1[C@H]1CN2CC[C@H]1C[C@@H]2CNCc1ccccn1,–,2.82 µM (active),–
C=CCNC(=O)C1N(C(C)C)C(=O)C12CCCCC2 (centres undefined),-0.782% (inactive),–,–
CCn1c2c(c(=O)n1Cc1ccccc1)CCN(C(=O)Cc1ccc3c(c1)OCO3)C2,–,–,inactive
Cc1ccc(NC(=O)N2CCc3[nH]c4ccc(F)cc4c3C2)cc1C,-6.52% (inactive),–,–
c1ccc2c(c1)CCN2C1CN(Cc2cccc3ccccc23)C1,–,–,inactive
COc1ccc(-c2noc([C@@H](C)NCc3ccc(F)cc3)c2C(=O)O)cc1,7.52% [at 44.1 µM] (inactive),–,–
O=C(NC1CCCN(c2cc(-c3ccc(Cl)cc3)[nH]n2)C1)c1ccccc1F (centres undefined),-8.5% (inactive),–,–

Compound,"activity, negative = inhibition",Potency,outcome
CC[C@H]1CN(C(=O)Nc2ccccc2)CC[C@H]1CC(=O)Nc1ccccc1,–,–,inactive [at 44.1 µM]
Cc1ccsc1CN1CCCCCNC(=O)[C@@H]2CCC[C@@H]21,-7.66% (inactive),–,–
CCOC(=O)c1c(NC(=O)/C=C/c2ccc(OC)cc2)sc2c1CCC(C)C2 (centres undefined),38.9% (inactive),–,–
CCn1ncc(N2CCCC(CC(=O)NCc3ccc(OC)cc3)C2)cc1=O (centres undefined),-13.4% (inactive),–,–
O=C(NC1CCCc2c1[nH]c1ccc(F)cc21)c1n[nH]c2c1CCCC2 (centres undefined),-5.89% (inactive),–,–
COc1cccc(C(=O)N2CCC(N3C[C@H](O)C[C@H]3C(=O)N3CCC(N4CCCCC4)CC3)CC2)c1,-23% (inactive),–,–
Cc1nc2c(c(-c3ccc(O)cc3)n1)CN(C(=O)c1ccccc1C)CCC2,-25% (inactive),–,–
O=C(c1ccc(Cl)cc1)N1CCn2c(nn(-c3ccncc3)c2=O)C1,15% (inactive),–,–
CN1CC2(CCN(C(=O)c3cccn3C)CC2)CC1C(=O)N1CCOCC1 (centres undefined),–,–,inactive
CCCn1c2ccccc2c2cnn(CC(=O)NCCCOC(C)C)c(=O)c21,–,–,inactive
O=C(c1cc2cccnn2n1)N1CCOCC1,–,–,inactive
COc1ccc(C2Sc3ccccc3NC3=C2C(=O)c2ccccc23)c(OC)c1OC (centres undefined),–,0.316 µM (active),–
O=C1NCCOCCN(C(=O)Nc2ccccc2)[C@@H]2CCCC[C@H]12,40.6% (inactive),–,–
COc1cccc(-c2nc(CS(=O)(=O)CC(=O)N3CCN(c4cc(C)ccc4C)CC3)c(C)o2)c1,3.78% (inactive),–,–
CN(CCc1noc(C2CN(C(=O)c3cc(F)ccc3F)C2)n1)C(=O)C1CC1,–,–,inactive
CC(=O)N[C@@H]1Cc2ccccc2[C@H]1n1ccnc1-c1cc2n(n1)CCNC2,-0.272% (inactive),–,–
CCOC(=O)c1ccc(NC(=O)CCS(=O)(=O)c2ccc3c(c2)oc(=O)n3C)cc1,25.6% (inactive),–,–
COc1cccc(-c2ccnc3nc(Cc4cc(F)cc(F)c4)nn23)c1,–,10 µM (active),–
Cc1nn(CC(=O)NCC2CCCO2)c(=O)c2nc(C(C)C)sc12 (centres undefined),–,–,inactive
COc1ccc(-c2cc3nc4c(c(=O)n3[nH]2)CN(C(=O)c2ccc(C)nc2)CC4)cc1,-16.8% [at 5.79 µM] (inactive),–,–
O=C(CC1=C2CCCCC2NC1=O)Nc1ccccc1F (centres undefined),-8.8% (inactive),–,–
Cc1ccc(Nc2nc3ccccc3nc2-n2nc(C)cc2C)c(Cl)c1,–,–,inactive
Cc1nn(Cc2ccccc2)c(C)c1[C@@H]1C=C[C@@H](NC(=O)NC(C)C)C1,-18.8% [at 44.1 µM] (inactive),–,–

Compound,"activity, negative = inhibition",Potency,outcome
COC(=O)c1cc2occc2n1Cc1nc(-c2ccccc2C)oc1C,10.3% (inactive),–,–
O=C(NCc1cnn(Cc2ccccc2)c1)c1ccc2oc(-c3cccc(F)c3)nc2c1,-17.9% (inactive),–,–
CC1=NOC2(CCN(Cc3c[nH]c4ccccc34)CC2)C1,-4.88% [at 44.1 µM] (inactive),–,–
Cc1nn(-c2ccccc2)c(C)c1[C@@H]1C=C[C@@H](NC(=O)c2ccc3c(c2)OCO3)C1,-0.301% [at 44.1 µM] (inactive),–,–
Cc1ccccc1CNC(=O)c1ccc(NC(=O)N2CCCCc3ccccc32)cc1,48% (inactive),–,–
O=C(Nc1ccccc1Cl)N1CCc2nc3cc[nH]n3c(=O)c2C1,-0.962% [at 5.79 µM] (inactive),–,–
Cc1ccc(C(=O)N2CC[C@H](CO)[C@H](NC(=O)C3CC3)C2)cn1,22.4% (inactive),–,–
O=C(CC1CC1)N1C[C@H]2OC(=O)N(CCc3cccc(Cl)c3)[C@H]2C1,2.24% (inactive),–,–
Cc1ccc(C(=O)NC[C@H]2C[C@@H]3CCN2C[C@@H]3c2cc(-c3ccco3)nc(C)n2)cc1,–,3.55 µM (active),–
CN(Cc1ccc2c(c1)OCO2)C(=O)C1(C)CCOCC1,–,–,inactive
CC(=O)N1CCc2nc(C3CC3)nc(-c3ccc(Cl)cc3)c2C1,-17.7% [at 44.1 µM] (inactive),–,–
Cc1cnc(C(=O)N(C)C2CCc3nnc(C)n3CC2)cn1 (centres undefined),25.9% (inactive),–,–
COc1ccc(-c2cc(N3CCC(NC(=O)c4ccc5c(c4)OCO5)CC3)n[nH]2)cc1,-9.02% (inactive),–,–
CCOC(=O)c1c(NC(=O)c2ccc(S(=O)(=O)N3CCCC(C)C3)cc2)sc2c1CCN(C(C)C)C2 (centres undefined),–,7.94 µM (active),–
Cc1nn(CCC#N)c(C)c1[C@@H]1C=C[C@@H](NS(=O)(=O)c2ccccc2)C1,–,–,inactive [at 44.1 µM]
CCc1nc(-c2ccc(OC3CCN(C(=O)Cc4c[nH]c5ccccc45)C3)cc2)no1 (centres undefined),2.05% [at 5.79 µM] (inactive),–,–
CC(C)OCC(=O)N1CCN(c2nc(-c3ccccc3)nc3c2CCC3)CC1,–,12.6 µM (active),–
CCOc1ccccc1NC(=O)N1c2ccccc2CC1c1nc(C(C)C)no1 (centres undefined),-4.28% [at 5.79 µM] (inactive),–,–
Cc1ccccc1N(C)C1CN(Cc2cccc3ccccc23)C1,–,10 µM (active),–
COc1ccc(-c2nc(Cn3c(=O)cc(C)c4c(C)nn(-c5ccccc5)c43)c(C)o2)cc1OC,14.2% (inactive),–,–

# From PubChem BioAssay AID1347417 (National Center for Advancing Translational Sciences (NCATS), 2020)
